# A number with no mark means an inactive call.
# Biological target: T1, USP22 (UniProt Q9UPT9)
# T1 sequence (whole entry): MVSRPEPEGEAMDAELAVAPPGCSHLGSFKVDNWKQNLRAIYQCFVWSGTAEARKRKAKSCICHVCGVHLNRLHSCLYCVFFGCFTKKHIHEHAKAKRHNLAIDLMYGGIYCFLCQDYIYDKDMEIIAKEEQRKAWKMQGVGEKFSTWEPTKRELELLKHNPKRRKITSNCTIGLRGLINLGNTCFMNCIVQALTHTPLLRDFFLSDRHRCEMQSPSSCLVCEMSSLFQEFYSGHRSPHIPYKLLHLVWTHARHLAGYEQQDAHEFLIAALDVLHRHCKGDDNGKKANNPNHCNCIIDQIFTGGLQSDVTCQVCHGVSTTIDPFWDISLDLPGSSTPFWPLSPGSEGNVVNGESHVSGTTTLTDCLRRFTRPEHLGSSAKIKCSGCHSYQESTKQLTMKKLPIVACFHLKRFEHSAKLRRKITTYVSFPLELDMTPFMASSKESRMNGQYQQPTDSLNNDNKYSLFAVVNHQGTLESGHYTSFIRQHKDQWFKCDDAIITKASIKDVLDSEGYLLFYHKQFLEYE
# Test: log2 ratio of Biotin-Ahx-Ub-VS probe labelling (fragment/DMSO); higher = less target engagement (more negative = stronger competition), active = hit call of the paper (q ≤ 0.05, log2 ratio ≤ -1)
# Conditions: compound concentration: 200 uM; treatment time: 3 h
# Experimental: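 Competitive ABPP in HEK293T cell lysate. Lysates were treated with each chloroacetamide fragment at 200 µM for 3 h, then with Biotin-Ahx-Ub-VS (0.5 µM, 1 h), NeutrAvidin-enriched and analysed by diaPASEF LC-MS/MS. Protein LFQ was median-normalised; average log2 ratio is fragment/DMSO from an unpaired t-test (n=3 treated, n=44 DMSO). Hits: q ≤ 0.05, log2 ratio ≤ -1, unique peptides ≥ 2.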
row,SMILES,log2 ratio of Biotin-Ahx-Ub-VS probe labelling
1,Cc1cc(CC(C)NC(=O)CCl)n[nH]1 (stereo not given),0.128
2,Cl.Cn1nc2c(c1CNC(=O)CCl)CCCC2,-0.0746
3,CC(=O)Nc1ccc(NC(=O)CCl)cc1,-0.0522
4,Cc1c(C#N)c(NC(=O)CCl)n(Cc2ccco2)c1C,-0.178
5,O=C(CCl)Nc1cc(Cl)ccc1C(=O)O,0.0608
6,Cl.O=C(CCl)N1CCCC(c2ncc[nH]2)C1 (stereo not given),0.0588
7,Cc1ccn2cc(CNC(=O)CCl)nc2c1.Cl,-0.112
8,NS(=O)(=O)c1ccc(Cl)c(NC(=O)CCl)c1,-0.46
9,O=C(CCl)N1CCOCCC1c1ccccc1 (stereo not given),0.147
10,O=C(CCl)N1CCC2(CCC(O)CC2)CC1,-0.145
11,O=C(CCl)NCCC1COCCO1 (stereo not given),0.193
12,CC(NC(=O)CCl)c1cc2n(n1)CCCC2.Cl (stereo not given),0.0191
13,CNC(=O)C1(NC(=O)CCl)CCCCC1,-0.0396
14,CN(C)C(=O)c1ccc(NC(=O)CCl)cc1,-0.0455
15,COc1cccc(CN(C)C(=O)CCl)c1,-0.426
16,NC(=O)C1CCCCN1C(=O)CCl (stereo not given),0.159
17,Cc1cc(C(=O)NC2CCN(C(=O)CCl)CC2)no1,-0.208
18,Cl.Cn1c(CNC(=O)CCl)nc2cccnc21,-0.175
19,COc1cc(Cl)c(C)cc1NC(=O)CCl,-0.0389
20,Cc1conc1C1CN(C(=O)CCl)C1,-0.421

row,SMILES,log2 ratio of Biotin-Ahx-Ub-VS probe labelling
1,Cc1cccc(NC(=O)[C@@H]2CCCN2C(=O)CCl)n1,-0.038
2,COc1ccc(CN(C)C(=O)CCl)cc1,-0.227
3,C[C@@H](NC(=O)CCl)c1cccc(C#N)c1,0.031
4,O=C(CCl)NC1CCC2(CC1)OCCO2,-0.165
5,O=C(CCl)N1CCOC2(CCC2)C1,0.184
6,O=C(CCl)NCc1cccc(F)c1,-0.171
7,Cl.Cn1nccc1C(NC(=O)CCl)c1ccccc1 (stereo not given),-0.153
8,Cc1cccc2nc(CCNC(=O)CCl)cn12.Cl,0.075
9,Cc1nnc(C(NC(=O)CCl)c2ccccc2)n1C (stereo not given),0.332
10,O=C(CCl)Nc1cc(Cl)ccc1-n1cncn1,-0.15
11,Cc1n[nH]c2c1CN(C(=O)CCl)CC2,-0.846
12,Cn1cc(CN(Cc2ccc(Cl)cc2)C(=O)CCl)cn1,0.0724
13,CCN1C(=O)C2CN(C(=O)CCl)CCN2C1=O (stereo not given),0.199
14,CN(C)S(=O)(=O)c1ccccc1CNC(=O)CCl,-0.12
15,Cc1ccc(CNC(=O)CCl)nc1C.Cl,0.00229
16,Cc1ccc2nnc(CNC(=O)CCl)n2c1,-0.259
17,O=C(CCl)N1CCCN(C(=O)c2ccc(Cl)cc2)CC1,-0.095
18,Cc1ccc(C)c(NC(=O)CCl)c1,-0.27
19,C#Cc1cccc(NC(=O)CCl)c1,-0.379
20,Cc1cccnc1NC(=O)C1CCN(C(=O)CCl)CC1.Cl,0.169
